Bioassay records: PubChem, National Center for Advancing Translational Sciences (NCATS)
An excerpt weighted towards active compounds, which were near 8.2% of everything screened.
SW480 rerep: inducers of DNA re-replication in SW480 colon cancer cells; SW480 DNA re-replication, Hoechst DNA content imaging, 48 h; hit rate 1.8% among 340,000; Potency, µM (series often up to 46.1 µM), inactives show at the top dose re-replication activation, most hits filed as activators; note: % of control where 0% means no effect; nearly all actives have a fitted effect of over 55% in size
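Cells (250 per well) received 23 nL compound or DMSO by pin tool and were kept 48 hr at 37 C, 5% CO2. Nuclei were then stained with Hoechst for 40 min and scanned for DNA content.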
KB-3-1 cytotox: KB-3-1 parental cell cytotoxicity; KB-3-1 viability, CellTiter-Glo ATP luminescence, 72 h; Potency, µM (top dose mostly 46.1 µM), actives largely listed as cytotoxic; AID 1347075; hit rate 1.4% among 400,000; note: % is set by controls: 0 for no effect and ±100 for the full control effect; nearly all actives have a fitted effect of over 60% in size
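Multi-concentration cytotoxicity screen in KB-3-1 cells grown in DMEM lacking phenol red with 10% FBS. After 72 h at 37 °C with compound, ATP-dependent luminescence was recorded.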
MCF10A rerep: inducers of DNA re-replication in MCF 10A breast cells. MCF 10A DNA re-replication, Hoechst nuclear intensity, 48 h. Potency, µM (doses to about 46.1 µM), inactives show top-dose activity, positive = re-replication, most hits filed as activators. hit rate 2.9% among 350,000. AID 624296; note: % of control where 0% means no effect; nearly all actives have a fitted effect of over 50% in size
ELG1 DNA repair: blocks ELG1-dependent DNA repair in HEK293T cells | HEK293T ELG1-luciferase reporter, luminescence, 16 h; DNA damage induced by 5-fluorouridine | Potency, µM (highest dose often 46.1 µM), without a hit: at the highest dose activity change, negative = inhibition, most hits filed as inhibitors | hit rate 2.3% among 330,000; note: % is set by controls: 0 for no effect and ±100 for the full control effect; nearly all actives have a fitted effect of over 55% in size
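Luminescence from the luciferase reporter, measured 30 min after ONE-Glo reagent at room temperature, was the read-out. Beforehand, 2,000 cells per well were exposed for 16 hr at 37 °C to 5-fluorouridine together with compound or vehicle.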
KB-V1 cytotox: KB-V1 MDR subline cytotoxicity; hit rate 3.4% among 400,000; AID 1347076; KB-V1 MDR cells viability, CellTiter-Glo, 72 h; Potency, µM (top dose mostly 46.1 µM), hits mostly cytotoxic; note: % is set by controls: 0 for no effect and ±100 for the full control effect; nearly all actives have a fitted effect of over 60% in size
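KB-V1 cells (P-gp-expressing MDR subline of KB-3-1) in phenol-red-free DMEM with 10% FBS were exposed to library compounds over a concentration series for 72 h at 37 degrees C. Viability read by CellTiter-Glo luminescence; concentration-effect curves fitted after normalization.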
ELG1 FLuc counter: luciferase inhibition in cell-free luciferin readout for ELG1 hits; shares compounds with ELG1 DNA repair; cell-free firefly luciferase luminescence counter-screen, ViewLux; Potency, µM (titrated, usually from 46.1 µM), without a hit: top-dose activity change, negative = inhibition, actives largely listed as inhibitors; hit rate 3% among 350; note: % is set by controls: 0 for no effect and ±100 for the full control effect
ELG1-Luc inh: human ELG1 repair inhibition, luciferase-tagged ELG1 confirmation | shares compounds with ELG1 DNA repair | HEK293T ELG1-luciferase levels, luminescence; cells co-treated with 5-fluorouridine | Potency, µM (highest dose often 46.1 µM), inactives show top-dose activity change, negative = inhibition, hits mostly inhibitors | hit rate 68% among 670 | AID 624248; note: % is set by controls: 0 for no effect and ±100 for the full control effect; nearly all actives have a fitted effect of over 55% in size
Target sequence (Q96QE3 whole entry, looked up): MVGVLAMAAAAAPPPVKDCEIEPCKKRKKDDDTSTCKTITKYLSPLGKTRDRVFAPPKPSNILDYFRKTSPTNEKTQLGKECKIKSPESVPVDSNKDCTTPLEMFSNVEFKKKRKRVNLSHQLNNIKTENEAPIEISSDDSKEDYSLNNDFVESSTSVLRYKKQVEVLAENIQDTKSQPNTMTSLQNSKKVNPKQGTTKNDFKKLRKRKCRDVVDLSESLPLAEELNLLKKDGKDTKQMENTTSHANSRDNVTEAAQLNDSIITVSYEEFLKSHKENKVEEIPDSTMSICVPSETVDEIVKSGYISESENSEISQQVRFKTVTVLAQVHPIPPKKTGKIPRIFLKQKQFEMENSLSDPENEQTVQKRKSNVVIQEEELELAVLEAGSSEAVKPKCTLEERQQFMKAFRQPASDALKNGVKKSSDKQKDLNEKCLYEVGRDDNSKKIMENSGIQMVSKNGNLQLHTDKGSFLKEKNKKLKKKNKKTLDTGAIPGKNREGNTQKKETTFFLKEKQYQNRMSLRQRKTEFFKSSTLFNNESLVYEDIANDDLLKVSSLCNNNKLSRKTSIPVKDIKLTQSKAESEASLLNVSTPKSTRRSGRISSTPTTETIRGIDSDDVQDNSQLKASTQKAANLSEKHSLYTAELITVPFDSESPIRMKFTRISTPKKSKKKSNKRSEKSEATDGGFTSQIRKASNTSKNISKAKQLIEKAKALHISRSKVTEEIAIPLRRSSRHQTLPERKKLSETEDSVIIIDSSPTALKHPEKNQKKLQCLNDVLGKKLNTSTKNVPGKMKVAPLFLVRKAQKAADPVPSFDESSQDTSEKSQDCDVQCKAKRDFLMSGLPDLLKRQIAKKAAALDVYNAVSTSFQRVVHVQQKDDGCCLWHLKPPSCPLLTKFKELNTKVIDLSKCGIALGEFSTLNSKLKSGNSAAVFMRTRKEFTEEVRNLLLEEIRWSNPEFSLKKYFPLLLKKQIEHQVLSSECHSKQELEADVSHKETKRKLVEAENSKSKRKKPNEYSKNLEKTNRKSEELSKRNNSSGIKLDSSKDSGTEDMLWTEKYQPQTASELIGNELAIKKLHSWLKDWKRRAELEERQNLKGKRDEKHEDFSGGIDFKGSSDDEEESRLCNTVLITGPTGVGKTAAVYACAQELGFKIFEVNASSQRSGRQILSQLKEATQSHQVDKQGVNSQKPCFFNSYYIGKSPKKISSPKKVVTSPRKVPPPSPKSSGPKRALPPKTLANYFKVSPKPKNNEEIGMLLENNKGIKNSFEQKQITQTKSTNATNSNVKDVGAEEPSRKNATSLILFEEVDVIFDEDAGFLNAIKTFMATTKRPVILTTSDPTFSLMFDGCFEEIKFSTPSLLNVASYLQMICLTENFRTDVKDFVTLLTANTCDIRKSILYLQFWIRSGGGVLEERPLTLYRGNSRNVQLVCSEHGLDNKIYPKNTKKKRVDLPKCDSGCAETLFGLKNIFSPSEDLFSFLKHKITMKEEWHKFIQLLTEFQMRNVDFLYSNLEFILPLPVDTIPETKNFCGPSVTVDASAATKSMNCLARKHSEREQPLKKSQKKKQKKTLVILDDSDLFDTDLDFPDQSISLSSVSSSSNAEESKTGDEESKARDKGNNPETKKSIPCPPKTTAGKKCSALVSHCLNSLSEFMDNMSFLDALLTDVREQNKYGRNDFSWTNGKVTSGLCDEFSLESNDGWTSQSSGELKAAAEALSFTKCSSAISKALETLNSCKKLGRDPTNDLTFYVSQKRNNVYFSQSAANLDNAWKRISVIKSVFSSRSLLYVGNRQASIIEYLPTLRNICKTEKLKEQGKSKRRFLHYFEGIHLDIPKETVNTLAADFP
ELG1-Luc MMS: confirmation of human ELG1 repair inhibitors, MMS stimulated; shares compounds with ELG1 DNA repair; HEK293T luciferase-tagged ELG1 level, MMS stimulated; hit rate 53% among 670; AID 624249; Potency, µM (titrated, usually from 46.1 µM), inactives show top-dose activity change, negative = inhibition, actives largely listed as inhibitors; note: % is set by controls: 0 for no effect and ±100 for the full control effect; nearly all actives have a fitted effect of over 60% in size
ELG1 5-FU: confirmation of ELG1 repair inhibitors: viability with 5FU; shares compounds with ELG1 DNA repair; cell viability with 5-FU, ELG1-dependent repair; 670 tested, under 10 active; Potency, µM (series often up to 46.1 µM), without a hit: at the top dose activity change, negative = viability loss, usual class: cytotoxic;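 note: ELG1-luc HEK293T cells cotreated with 5-fluorouridine at 10 µM final; viability measured 16 h after compound addition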
ELG1 MMS viab: confirmation of ELG1 repair inhibitors: viability with MMS. shares compounds with ELG1 DNA repair. Cell viability with MMS, ELG1-dependent DNA repair. Potency, µM (series often up to 46.1 µM), inactives show top-dose activity change, negative = viability loss, hits mostly cytotoxic. hit rate 33% among 670. AID 624251;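 note: ELG1-luc HEK293T cells co-treated with 10 µM MMS; viability read 16 h after compound addition; % is set by controls: 0 for no effect and ±100 for the full control effect; nearly all actives have a fitted effect of over 60% in size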
Cell viab unstim: unstimulated viability counter-screen for ELG1 repair hits; shares compounds with ELG1 DNA repair; cell viability counter-screen, unstimulated, luminescence; Potency, µM (highest dose often 45.9 µM), without a hit: top-dose activity change, negative = loss of viability, actives largely listed as cytotoxic; hit rate 8% among 900;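 note: compound exposure lasted 16 hours before reading; % is set by controls: 0 for no effect and ±100 for the full control effect; nearly all actives have a fitted effect of over 55% in size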
FLuc enzyme: inhibits purified firefly luciferase, counter-screen for ELG1 hits | Potency, µM (series often up to 57.5 µM), for the others: at the top dose activity, negative = inhibition, hits mostly inhibitors | shares compounds with ELG1 DNA repair | hit rate 10% among 350 | purified firefly luciferase, luminescence counter-screen; note: % is set by controls: 0 for no effect and ±100 for the full control effect
The depositor's hits bear a star; i = inactive; ? = inconclusive; · = no result given. Calls come from the whole dose curve; as a rule, active = well fitted curve in the direction sought with a large enough effect; inconclusive = small, poorly fitted or top-dose-only effect, or another doubt; inactive = no such curve, though single readings can be large; an effect the other way counts as inactive or inconclusive. Potency is the fitted concentration of half-maximal effect.

SMILES	SW480 rerep	KB-3-1 cytotox	MCF10A rerep	ELG1 DNA repair	KB-V1 cytotox	ELG1-Luc inh	ELG1-Luc MMS	ELG1 5-FU	ELG1 MMS viab	Cell viab unstim	others
Cc1cccc(C(=O)OCC(=O)c2c(N)n(CC(C)C)c(=O)n(C)c2=O)c1[N+](=O)[O-]	?	i	6%	4.5µM*	i	13µM*	7.1µM*	3%	6.3µM*	?
CCc1ccccc1NC(=O)Nc1cnccn1	-43%	i	14%	0%	i	·	·	·	·	·
Cc1sc2ncn(CC(=O)N3CCN(c4cccc(Cl)c4)CC3)c(=O)c2c1S(=O)(=O)N1CCC(C)CC1	·	i	·	·	i	·	·	·	·	·
Cn1cccc1C(=O)OCC(=O)Nc1sccc1C#N	0%	?	0%	?	16µM*	·	·	·	·	0%
COc1ccc(CCN2C(=O)CSC2=Nc2ccc(C(C)C)cc2)cc1OC	9.2µM*	3.7µM*	16µM*	4.1µM*	3.3µM*	25µM*	2.5µM*	?	2µM*	16µM*
O=C(c1cccc(S(=O)(=O)N2CCCC2)c1)N1CCN(Cc2ccccc2)CC1	-10%	i	-2%	5%	i	·	·	·	·	·
OCC1OC2C(NC(=S)N2c2ccccc2)C(O)C1O (centres undefined)	1%	i	-3%	·	i	·	·	·	·	·
c1ccc(CCc2nn3c(-c4ccncc4)nnc3s2)cc1	9%	i	?	2.6µM*	i	5µM*	?	3%	-1%	-4%
CN(C)C(CNS(=O)(=O)c1cc([N+](=O)[O-])ccc1Cl)c1ccco1 (centres undefined)	2%	i	2%	2%	i	·	·	·	·	·
CCN(CC)C(=O)Cn1cnc2sc(C(=O)N3CCN(c4ccc(F)cc4)CC3)c(C)c2c1=O	-18%	i	-34%	-4%	i	·	·	·	·	·
CCC(=O)N1CCc2cc(Br)cc(S(=O)(=O)N3CCC(C(=O)NCCCOC(C)C)CC3)c21	?	i	?	1.6µM*	i	7.9µM*	15%	?	4%	-2%
O=C(CSc1nnc(-c2cccc(Cl)c2)o1)Nc1ccc2c(c1)OCCO2	1%	i	1%	?	i	·	·	·	·	-1%
COc1ccc(NC(=O)c2c(N)no[n+]2[O-])cc1	1%	?	?	4.6µM*	i	14%	5%	0%	-6%	-4%
Cc1c(/C=C(\C#N)C(=O)NCc2ccccc2)cc(C#N)n1C	?	i	-2%	22%	i	·	·	·	·	·
